# Several values for one entry are separate records, joined by “and”; a condition that tells them apart may be missing. Equal entries are not always repeated. The campaign covered roughly 5,500 compounds. About 2,000 (36%) were called active. Inconclusive results (about 18%) are left out. The list shows a part of the results. Unmarked numbers belong to inactive results. No stated cut-off is given here; in the data, active means normalized growth mostly below about 0.91 (no sharp cut-off); inconclusive means no clear call, values can overlap the other calls; inactive means mostly above about 0.92.
# Assay: chemical genetic growth profiling, strain panel (AID 1159580);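 further: tested at 20 µM; growth read once vehicle control cultures reached saturation at 30 °C; 1 = growth at the plate median or of vehicle wells; lower values mean less growth of the strain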
# Conditions: S. cerevisiae deletion strains, growth OD
structure (smiles),measurement,setting,value
COc1c2occc2cc2ccc(=O)oc12,normalized growth,"locus YAL013W, strain DEP1, active compounds read low",0.992
same,normalized growth,"locus YAL021C, strain ccr4, active compounds read low",0.966
same,normalized growth,"locus YAL026C, strain drs2, active compounds read low",0.954
same,normalized growth,"locus YAL030W, strain snc1, active compounds read low",0.975
same,normalized growth,"locus YBL061C, strain skt5, active compounds read low",0.973
same,normalized growth,"locus YBR009C, strain hhf1, active compounds read low",0.878 (active)
same,normalized growth,"locus YBR021W, strain FUR4, active compounds read low",1.08
same,normalized growth,"locus YBR023C, strain chs3, active compounds read low",0.926
same,normalized growth,"locus YBR171W, strain sec66, active compounds read low",0.945
same,normalized growth,"locus YBR229C, strain ROT2, active compounds read low",1.01
same,normalized growth,"locus YBR231C, strain swc5, active compounds read low",1.03
same,normalized growth,"locus YBR279W, strain paf1, active compounds read low",0.98
same,normalized growth,"locus YCL011C, strain gbp2, active compounds read low",0.88 (active)
same,normalized growth,"locus YCL016C, strain dcc1, active compounds read low",0.888 (active)
same,normalized growth,"locus YCL029C, strain bik1, active compounds read low",0.976
same,normalized growth,"locus YCL061C, strain MRC1, active compounds read low",0.931
same,normalized growth,"locus YCL069W, strain vba3, active compounds read low",0.96
same,normalized growth,"locus YCR088W, strain abp1, active compounds read low",0.998
same,normalized growth,"locus YDL005C, strain med2, active compounds read low",0.987
same,normalized growth,"locus YDL035C, strain GPR1, active compounds read low",0.956
same,normalized growth,"locus YDL040C, strain nat1, active compounds read low",0.995
same,normalized growth,"locus YDL074C, strain BRE1, active compounds read low",0.908
same,normalized growth,"locus YDL101C, strain DUN1, active compounds read low",0.958
same,normalized growth,"locus YDL134C, strain PPH21, active compounds read low",0.997
same,normalized growth,"locus YDL185W, strain tfp1, active compounds read low",0.928
same,normalized growth,"locus YDL192W, strain arf1, active compounds read low",0.969
same,normalized growth,"locus YDR001C, strain nth1, active compounds read low",0.983
same,normalized growth,"locus YDR069C, strain doa4, active compounds read low",0.964
same,normalized growth,"locus YDR101C, strain arx1, active compounds read low",0.993
same,normalized growth,"locus YDR137W, strain rgp1, active compounds read low",0.954
same,normalized growth,"locus YDR150W, strain NUM1, active compounds read low",0.952
same,normalized growth,"locus YDR159W, strain sac3, active compounds read low",1.02
same,normalized growth,"locus YDR162C, strain NBP2, active compounds read low",0.931
same,normalized growth,"locus YDR195W, strain ref2",1.17 [resistant] (active)
same,normalized growth,"locus YDR297W, strain sur2, active compounds read low",0.978
same,normalized growth,"locus YDR318W, strain mcm21, active compounds read low",0.953
same,normalized growth,"locus YDR334W, strain swr1, active compounds read low",0.919
same,normalized growth,"locus YDR335W, strain msn5, active compounds read low",0.982
same,normalized growth,"locus YDR388W, active compounds read low",0.985
same,normalized growth,"locus YDR392W, strain spt3, active compounds read low",0.852
same,normalized growth,"locus YDR502C, strain sam2, active compounds read low",0.957
same,normalized growth,"locus YEL003W, strain gim4, active compounds read low",0.988
same,normalized growth,"locus YEL037C, strain rad23, active compounds read low",0.944
same,normalized growth,"locus YEL061C, strain CIN8 (second series), active compounds read low",0.981
same,normalized growth,"locus YEL061C, strain CIN8, active compounds read low",0.999
same,normalized growth,"locus YER015W, strain faa2, active compounds read low",0.965
same,normalized growth,"locus YER016W, strain bim1, active compounds read low",1
same,normalized growth,"locus YER110C, active compounds read low",0.948
same,normalized growth,"locus YER111C, strain swi4, active compounds read low",0.973
same,normalized growth,"locus YER155C, strain BEM2 (second series), active compounds read low",0.866
same,normalized growth,"locus YER155C, strain BEM2, active compounds read low",1.03
same,normalized growth,"locus YER167W, strain BCK2, active compounds read low",0.982
same,normalized growth,"locus YFR010W, strain ubp6, active compounds read low",0.94
same,normalized growth,"locus YGL078C, strain dbp3, active compounds read low",0.99
same,normalized growth,"locus YGL086W, strain mad1, active compounds read low",0.961
same,normalized growth,"locus YGL167C, strain pmr1, active compounds read low",0.998
same,normalized growth,"locus YGL173C, strain kem1, active compounds read low",0.973
same,normalized growth,"locus YGL227W, strain vid30, active compounds read low",0.988
same,normalized growth,"locus YGL240W, strain doc1, active compounds read low",0.99
same,normalized growth,"locus YGL248W, strain PDE1, active compounds read low",0.999
same,normalized growth,"locus YGL253W, strain hxk2, active compounds read low",0.942
same,normalized growth,"locus YGR078C, strain PAC10, active compounds read low",0.922
same,normalized growth,"locus YGR135W, strain pre9, active compounds read low",0.935
same,normalized growth,"locus YGR229C, strain SMI1, active compounds read low",0.948
same,normalized growth,"locus YGR252W, strain gcn5, active compounds read low",0.817
same,normalized growth,"locus YHR013C, strain ard1, active compounds read low",0.935
same,normalized growth,"locus YHR027C, strain rpn1, active compounds read low",0.956
same,normalized growth,"locus YHR030C, strain SLT2, active compounds read low",0.995 and 1.02
same,normalized growth,"locus YHR079C, strain IRE1 (second series), active compounds read low",0.992
same,normalized growth,"locus YHR079C, strain IRE1, active compounds read low",1.03
same,normalized growth,"locus YHR094C, strain hxt1, active compounds read low",0.988
same,normalized growth,"locus YHR129C, strain ARP1, active compounds read low",0.996
same,normalized growth,"locus YHR142W, strain chs7, active compounds read low",0.856 (active)
same,normalized growth,"locus YHR200W, strain rpn10, active compounds read low",0.928
same,normalized growth,"locus YIL066C, strain RNR3, active compounds read low",0.933
same,normalized growth,"locus YIL073C, strain SPO22, active compounds read low",0.865
same,normalized growth,"locus YIL125W, strain kgd1, active compounds read low",1
same,normalized growth,"locus YIR030C, strain dcg1, active compounds read low",0.998
same,normalized growth,"locus YJL092W, strain hpr5, active compounds read low",0.917 (active)
same,normalized growth,"locus YJL095W, strain BCK1 (second series), active compounds read low",0.982
same,normalized growth,"locus YJL095W, strain BCK1, active compounds read low",0.911 and 1.02
same,normalized growth,"locus YJL115W, strain asf1, active compounds read low",0.943
same,normalized growth,"locus YJL129C, strain trk1, active compounds read low",0.987
same,normalized growth,"locus YJL134W, strain LCB3, active compounds read low",0.985
same,normalized growth,"locus YJL154C, strain vps35, active compounds read low",0.984
same,normalized growth,"locus YJL164C, strain tpk1, active compounds read low",0.945
same,normalized growth,"locus YJL166W, strain qcr8, active compounds read low",0.943
same,normalized growth,"locus YJL168C, strain set2, active compounds read low",0.985
same,normalized growth,"locus YJL187C, strain SWE1 (second series), active compounds read low",0.974
same,normalized growth,"locus YJL187C, strain SWE1, active compounds read low",0.976
same,normalized growth,"locus YJR043C, strain POL32, active compounds read low",0.953
same,normalized growth,"locus YJR066W, strain TOR1, active compounds read low",0.969

# Source: PubChem BioAssay AID1159580 (chemical genetic matrix, 2015)
